Screening results: PubChem, National Center for Advancing Translational Sciences (NCATS)
FMDV antiviral – foot and mouth disease virus antiviral activity | FMDV antiviral cell-based qHTS | Potency, µM (titrated, usually from 57.9 µM), inactives show top-dose activity change, negative = inhibition, most hits filed as inhibitors | 410,000 tested, 1.2% active | AID 1159524; calls by dose curve; tested in HEK293T cells; note: read-out not given here; potency is the fitted concentration of half-maximal effect; nearly all actives have a fitted effect of over 45% in size
HCMV inh – inhibitors of human cytomegalovirus | HFF cells, HCMV-luciferase reporter, 72 h; hits give low values | activity change, negative = inhibition, % at 57.5 µM | 410,000 tested, 4.5% active | AID 1259415; in the data active = activity change below about -60%; inconclusive = no clear call, values can overlap the other calls; inactive = above about -39%
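Luciferase read-out from HCMV-luciferase-infected HFFs (MOI 1 PFU/cell) 72 h post infection at 37C; compounds added after 16 h cell attachment; activity normalized between buffer-only basal and Salinomycin (10uM) inhibitor controls.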
Marburg entry inh – inhibitors of Marburg virus binding or cell entry; Marburg virus pseudotyped entry inhibition, cell reporter; Potency, µM (top dose mostly 37.8 µM), for inactives: at the highest dose activity change, negative = inhibition, most hits filed as inhibitors; 300,000 tested, 1.8% active; AID 540276; calls by dose curve; tested in HEK293 cells; note: potency is the fitted concentration of half-maximal effect
LASV entry inh – inhibitors of Lassa virus binding or cell entry; Potency, µM (titrated, usually from 37.9 µM), inactives show at the highest dose activity change, negative = inhibition, actives largely listed as inhibitors; 300,000 tested, 1.2% active; Lassa virus pseudotype entry inhibition, cell reporter; calls by dose curve; tested in HEK293 cells; note: potency is the fitted concentration of half-maximal effect; nearly all actives have a fitted effect of over 50% in size
Numbers without * were called inactive; u = inconclusive; x = not tested or not shown; ! = not confirmed by another sample; [ ] = remark or other dose. Sampled rows, rich in hits. Any-hit rate of the full collection: about 6.2%. % is set by controls: 0 for no effect and ±100 for the full control effect.

SMILES	FMDV antiviral	HCMV inh	Marburg entry inh	LASV entry inh
Cc1ccc2nc(SCC(=O)N3CCC(C)CC3)nc(=O)n2c1	3%	-1	u	11%
COCCNc1nc(Oc2cccc(NC(C)=O)c2)c2sccc2n1	-14%	-19	x	x
Cc1ccc(/C=N/NC(=O)C2COc3ccccc3O2)s1 (centres undefined)	63%	-76*	u	u
Cc1ccc(C(=O)NCCc2csc(-c3cccc(F)c3)n2)cc1C	3%	-4	x	16%[46.1 µM]
Cc1ccc(F)c(C(=O)N2CC3ON=C(c4c(F)cccc4Cl)C3C2)c1F (centres undefined)	x	4	x	x
N#CCCn1cc(C(=O)Nc2ccccn2)c(-c2ccccc2)n1	2%	-4	3%	u
O=C(CSc1nnc(-c2c[nH]c3ccccc23)o1)N1c2ccccc2CCc2ccccc21	x	-89*	u	u
Cc1ccc(-c2nc3cc(N)ccc3o2)c(C)c1	-6%	101	u	u
CCOC(=O)/C(=N\Nc1ccc(Br)cc1)N1CCN(c2ccccc2OC)CC1	-23%	6	-25%[46.1 µM]	-21%
O=S(=O)(c1ccc2c(c1)OCCO2)N1CCN(c2ncnc3sccc23)CC1	u	-91*	u	u
Cc1cc(C)n(CCc2nc(-c3ccc(-c4ccccc4)cc3)cs2)n1	4%	-65*	11%[46.1 µM]	13%[46.1 µM]
COc1ccc(-c2cc(C(F)(F)F)nc(S(=O)(=O)CCCC(=O)Nc3ccccc3C(F)(F)F)n2)cc1OC	22µM*	-100*	-19%[46.1 µM]	0%[46.1 µM]
Cc1cccn2c(=O)c(/C=C(\C#N)C(=O)NC3CCS(=O)(=O)C3)c(Oc3ccc(F)cc3)nc12 (centres undefined)	28µM*	15	u	-1%[46.1 µM]
NS(=O)(=O)C#Cc1ccccc1	u	x	u	5.8µM*
O=C(c1ccco1)N1CCN(C(=O)C2CCCc3c2[nH]c2ccc(Cl)cc32)CC1 (centres undefined)	-13%	-38	2.8µM*	4.5µM*
O=C1C2C3c4ccccc4C(c4ccccc43)C2C(=O)N1c1ccncc1 (centres undefined)	u	-64*	x	x
O=C(NC1CCCCC1)C1CCN(S(=O)(=O)N2CCCCCC2)CC1	-24%	-12	19%	1%
C[C@@H](C(=O)NCCc1ccc(F)cc1)N1C(=O)N2CCc3c([nH]c4ccccc34)[C@@]2(C)C1=O	u	-37	x	x
COCCn1nnnc1C(c1cccs1)N1CCN(c2cc(C)ccc2C)CC1 (centres undefined)	x	-8	16µM*!	u
Cc1cc(C)c(C(O)c2ncc(-c3ccccc3C)[nH]2)c(C)c1 (centres undefined)	0%	1	x	x
CCOc1ccc(/C=N/Nc2ccc(C(F)(F)F)cc2[N+](=O)[O-])cc1O	0%	-13	u	u
Cc1ccc(C)c(S(=O)(=O)N2CCCOC2CNC(=O)C(=O)NCc2ccccc2)c1 (centres undefined)	3%	-28	u	u
COc1ccccc1C(=O)Nc1ccc(N2CCN(C(C)=O)CC2)cc1	-3%	u	u	16%[46.1 µM]
COc1ccc2[nH]cc(CCNc3ncncc3-c3ccccc3C)c2c1	20µM*	x	x	x
O=C(CCn1c(=O)oc2cc(Cl)ccc21)Nc1ccc(O)cc1	10%	-14	23%[46.1 µM]	x
SMILES	FMDV antiviral	HCMV inh	Marburg entry inh	LASV entry inh
c1ccc2c(c1)OCCOCCOCCOCCOCCOc1ccccc1OCCOCCOCCO2	u	-98*	u	u
COc1ccc(C2CC(=O)c3cnc(NC(=O)c4cc(OC)cc(OC)c4)nc3C2)cc1 (centres undefined)	0%	-7	-4%	-13%
Cc1cc(N2CC(C)OC(C)C2)nc2ccccc12 (centres undefined)	0%	-80*	18%[46.1 µM]	2%
O=[N+]([O-])c1cnn(-c2nc(-c3ccco3)cc(C(F)(F)F)n2)c1	-5%	-97*	-2%	u
COc1cccc(NC(=O)c2ccc3nc(Cc4ccccc4)oc3c2)c1	-13%	-94*	x	-16%[46.1 µM]
O=C(c1cc2nc(-c3ccc(F)cc3)cc(C(F)(F)F)n2n1)N1CCCCC1c1cccnc1 (centres undefined)	18µM*	-90*	u	u
Cc1nc(SCc2cccc(Cl)c2)nc2c1CCCC2	8%	18	6%[46.1 µM]	1%[46.1 µM]
Cc1ccc(N2CCN(C(C(=O)Nc3c(C)cccc3C)c3ccccc3OC(F)(F)F)CC2)cc1 (centres undefined)	-17%	-16	x	x
CC(C)(C)C1CCC(=NNC(=O)CN(c2ccccc2)S(=O)(=O)c2ccccc2[N+](=O)[O-])CC1 (centres undefined)	-26%	-18	4%	8%
COc1cc(OC)c(NS(=O)(=O)c2ccc3c(c2)NC(=O)CCS3)cc1Cl	-29%	-63*	x	-28%[46.1 µM]
CCCCN(CCCC)CC(O)CN(c1cc([N+](=O)[O-])ccc1OC)S(=O)(=O)c1ccccc1 (centres undefined)	2%	-20	u	u
O=C(c1ccccc1)N1CCN(c2ncnc3sc4c(c23)CCC4)CC1	22µM*	u	u	-18%
COCCNC(=O)CSc1c2c(nc3cc(Cl)ccc13)CCCC2	u	5	u	u
O=c1cc(N2CCCCC2)c(-c2ccccc2)nn1Cc1ccccc1Cl	40µM*	-18	u	u
CN(C)S(=O)(=O)c1ccc(C(=O)N2CCCC2c2nc3ccccc3s2)cc1 (centres undefined)	u	12	2%	0%
COc1cc(/C=N/NC(=O)c2c(-c3c(Cl)cccc3Cl)noc2C)ccc1OCC(N)=O	17%	-5	-11%[46.1 µM]	4%[46.1 µM]
CN(C)c1ccc(Nc2nc(N)c3ccccc3n2)cc1	7.1µM*	-30	0.63µM*	0.89µM*
COc1ccc(CCNc2cc(N3CCN(C(=O)c4ccccc4F)CC3)ccc2[N+](=O)[O-])cc1OC	3.5µM*	-97*	u	u
CCC(C)NC(=O)CN(c1ccc(OC)cc1)S(=O)(=O)c1ccccc1 (centres undefined)	-5%	-10	u	18%
O=C1CCC(C(=O)N2CCSCC2)CN1Cc1ccc(Cl)cc1 (centres undefined)	-4%	44	x	x
CC(C)(C)OC(=O)N[C@@H](Cc1ccccc1)c1nnc(S(=O)(=O)Cc2ccccc2)o1	x	109	x	x
Fc1ccc(C(c2nnnn2Cc2cccs2)N2CCN(C3CCCCC3)CC2)cc1 (centres undefined)	-27%	40	22µM*!	-17%
ON=C1c2ccccc2-c2ccc(Br)cc21	7%	-63*	27%	7%
Cc1ccc(-n2nc(C)c3cc(C(=O)O)sc32)cc1	7%	-24	-11%	14%
O=C(c1cnn(-c2ccccc2)c1)c1ccc2ccccc2c1O	63%	62	-22%	2%
SMILES	FMDV antiviral	HCMV inh	Marburg entry inh	LASV entry inh
CC(C)ON(C(C(=O)NO)C(C)C)S(=O)(=O)c1ccc(-c2ccccc2)cc1 (centres undefined)	-12%	x	x	x
COC(=O)c1sccc1NC(=O)c1ccncc1	-7%	22	0.1µM*	-16%
COc1ccc(S(=O)(=O)NCCC(=O)NC2CCCCCCC2)cc1	u	-10	-1%	-16%
O=C1CN(C(=O)c2cccc(Br)c2)C(c2ccccc2)c2cc(Cl)ccc2N1 (centres undefined)	-14%	-63*	x	u
CC(C)c1ccc(N2C(=O)NC(=O)/C(=C/C=C/c3ccco3)C2=O)cc1	13µM*	-101*	u	u
COc1cc(NC(=O)C2CCN(S(=O)(=O)c3cccs3)CC2)cc(OC)c1	u	-33	10%	-8%
O=C(CN1N=C(C(F)(F)F)CC1(O)c1ccc([N+](=O)[O-])cc1)c1ccccc1 (centres undefined)	-5%	10	-8%	4%
CC(=O)Cc1nsc(NC(=O)c2ccccc2)n1	49%	-64*	-2%	18%
